Our source for the AC50 and outcome values is PubChem BioAssay (EPA / NIEHS).

Records with an inconclusive call do not appear. Some structures have more than one record in an assay (separate samples or runs), and their calls can disagree. Activity calls are given as the source filed them. The calls were made as follows: active = hit-call score of the fitted dose curve at least 0.9, where 1 is the maximum; inconclusive = response in the unintended direction; inactive = score below 0.9.

The AC50 is the concentration at which the activity in the assay is half-maximal.

Luciferin 4-monooxygenase (Photinus pyralis), sequence (P08659 whole entry, looked up): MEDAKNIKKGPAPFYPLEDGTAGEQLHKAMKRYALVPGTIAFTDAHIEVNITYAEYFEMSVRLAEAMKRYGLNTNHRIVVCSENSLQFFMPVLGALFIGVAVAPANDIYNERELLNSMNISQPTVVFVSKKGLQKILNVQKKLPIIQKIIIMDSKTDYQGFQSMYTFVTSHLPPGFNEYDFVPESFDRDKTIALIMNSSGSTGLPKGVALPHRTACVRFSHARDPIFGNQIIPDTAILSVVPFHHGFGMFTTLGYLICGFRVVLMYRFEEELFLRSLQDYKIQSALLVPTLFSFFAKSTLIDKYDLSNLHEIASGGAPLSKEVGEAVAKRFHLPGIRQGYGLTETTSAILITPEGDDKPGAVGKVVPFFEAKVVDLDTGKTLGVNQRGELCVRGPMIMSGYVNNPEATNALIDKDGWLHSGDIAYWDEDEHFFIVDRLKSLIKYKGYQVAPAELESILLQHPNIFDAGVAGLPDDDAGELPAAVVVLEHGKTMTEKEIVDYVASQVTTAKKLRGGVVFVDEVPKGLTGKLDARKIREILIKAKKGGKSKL

The first assay addresses Luciferin 4-monooxygenase (Photinus pyralis) (UniProt P08659). Put plainly: CCTE_Simmons_QuantiLum_inhib_2: CCTE's Firefly Luciferase Inhibition Assay, Simmons Lab (AID 2283767).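 As to AC50: potency for inhibitors that lower luciferase luminescence relative to DMSO.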 Summed up:
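Counter-screen for nonspecific enzyme inhibition: purified firefly luciferase incubated 30 min at 37C with chemicals up to 87.5 uM final, then luminescence measured after luciferin/dATP injection; activity fitted against DMSO baseline.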
`O=S1(=O)OC(c2cc(Br)c(O)c(Br)c2)(c2cc(Br)c(O)c(Br)c2)c2ccccc21`: the half-maximal activity concentration (AC50) was 32.1 µM (active).
On to `O=C(CBr)c1ccc(O)cc1`, for which the compound was called inactive.
As to `O=C(O)C1(c2ccc3c(c2)OC[C@H](Cc2ccc(-c4ccccc4)cc2)[C@H]3O)CCCC1`, the concentration at half-maximal activity (AC50) is 85.2 µM (active).
For `Nc1ccc(N)cc1`, the AC50 is 13.9 µM (active).
On to `O=C(CCl)Nc1ccccc1`, for which the compound was classed as inactive.
`CCCCCCCCCCCCc1cccc(S(=O)(=O)O)c1`: the compound was called inactive.
Regarding `N#CS`, the compound was called inactive.
For `CN(N=O)C(N)=O`, the outcome was inactive.
As to `CCCCCCCCCCCCOS(=O)(=O)O`, the call was inactive.
Take `O=c1[nH]c(=O)n(Cl)c(=O)n1Cl`: the outcome was inactive.
The same measure, in the same setting: with `O=C(NC(=O)c1c(F)cccc1F)Nc1ccc(Cl)cc1` the entry was “inactive”; with `O=C1c2ccccc2C(=O)C1C(=O)C(c1ccccc1)c1ccc(Cl)cc1` (configuration not stated), “inactive”; with `N#CCC#N`, “inactive”.

Test system in another assay: not listed separately
Put plainly: ACEA_AR_agonist_AUC_viability: ACEA Biosciences xCELLigence Real-Time Cell Analysis on Androgen Receptor Agonism for Viability (AID 2283775).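 As to AC50: viability read 80 hours after compound addition.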 Summed up:
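Read-out is area under the impedance curve at 80 h post-dose in 22Rv1 cells, with DMSO as baseline and signal loss taken as reduced viability. Compounds ran in duplicate from 100 uM final.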
For `CC(C)N(C(=O)CCl)c1ccccc1`, the half-maximal activity concentration (AC50) is 24.2 µM (active).
As for `Cc1cc(Cl)ccc1OC(C)C(=O)O` (configuration not stated), the compound was classed as inactive.
On the same count and under the same terms, then `O=C(O)COc1ccc(Cl)cc1`, with “inactive”; and `CCN(CCO)CCO`, with “inactive”.
For `O=C(O)C1(c2ccc3c(c2)OC[C@H](Cc2ccc(-c4ccccc4)cc2)[C@H]3O)CCCC1`, the AC50 is 34.6 µM (active).
Regarding `COCCl`, the outcome was inactive.
Regarding `CC(=Cc1ccccc1)[N+](=O)[O-]`, the concentration at half-maximal activity (AC50) is 13.5 µM (active).
For `O=[N+]([O-])c1ccccc1O`, the compound was called inactive.
The same measure, in the same setting: with `C=CC(Cl)CCl` (configuration not stated) the entry was “inactive”.
In the case of `Nc1ccc(N)cc1`, the compound was called inactive.
For `CC(O)(CS(=O)(=O)c1ccc(F)cc1)C(=O)Nc1ccc(C#N)c(C(F)(F)F)c1` (configuration not stated), the half-maximal activity concentration (AC50) was 44 µM (active) and the result was inactive.
With `O=C(CCl)Nc1ccccc1`, the half-maximal activity concentration (AC50) is 24.5 µM (active).
The same measure, in the same setting: then `CCCCCCCCCCCCc1cccc(S(=O)(=O)O)c1`, with 76.7 µM (active).
For `Cc1cc(Cl)ccc1OCCCC(=O)O`, the compound was classed as inactive.
Turning to `N#CS`, the compound was called inactive.
As to `Clc1cccc(Cl)c1`, the call was inactive.
With `O=c1nc(O)n(Cl)c(=O)n1Cl`, the compound was called inactive.
For the compound `CCCCCCCCCCCCOS(=O)(=O)O`, the AC50 was 77.7 µM (active).
On to `Oc1cc(Cl)c(Cl)cc1Cl`, for which the AC50 was 64.8 µM (active).
On to `Clc1cccc(Cl)c1Cl`, for which the result was inactive.
On to `N#Cc1cccnc1`, for which the call was inactive.
For `O=c1[nH]c(=O)n(Cl)c(=O)n1Cl`, the call was inactive.
In the case of `O=C(NC(=O)c1c(F)cccc1F)Nc1cc(Cl)c(OC(F)(F)C(F)C(F)(F)F)cc1Cl` (configuration not stated), the half-maximal activity concentration (AC50) was 5.54 µM (active).
In the case of `O=C1c2ccccc2C(=O)C1C(=O)C(c1ccccc1)c1ccc(Cl)cc1` (configuration not stated), the concentration at half-maximal activity (AC50) was 26.7 µM (active).
As for `COc1nn(C(=O)NS(=O)(=O)c2ccccc2OC(F)(F)F)c(=O)n1C`, the compound was classed as inactive.
Still for that read-out and setting: with `CNC(=O)O/N=C/C(C)(C)S(C)(=O)=O` the entry was “inactive”; with `OCCCCO`, “inactive”.
Take `N#CCC#N`: the compound was called inactive.
